# Experimental data published in the supplement of paper PMC4022240.
# ± gives the standard deviation.
# T1: HaloTag-ATRX ADD domain (163-292)
# T1 chain: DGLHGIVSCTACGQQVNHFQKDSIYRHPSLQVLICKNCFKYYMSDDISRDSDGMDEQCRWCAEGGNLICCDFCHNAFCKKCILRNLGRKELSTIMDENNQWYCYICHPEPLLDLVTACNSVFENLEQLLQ
# Experiments:
# Assay in all cases: peptide microarray binding signal (635 nm), min-max normalized on array (fraction of array maximum); higher = stronger binding
# Conditions in all cases: peptide region: H4 38-50
# [1] = molecular target: T1, HaloTag-ATRX ADD domain (163-292)
# How it was run: (§1)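 For each library, binding signal was taken as the triplicate-spot mean intensity and then min-max scaled. Spots of histone 13-mer peptide–cellulose conjugates on nitrocellulose, printed in triplicate with a Cy3 tracer, were probed for 1 h at 4°C with either biotin-labelled HaloTag reader fusions (10 nM to 1 μM) and streptavidin-Alexa Fluor 647 or rabbit histone antibodies (1:10,000 to 1:2,000) and anti-rabbit Alexa 647. Readout at 635 nm came from an Axon GenePix 4000B.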
# [2] = molecular target: HaloTag-ING2 PHD (mouse Ing2 200-280)
# How it was run: as §1
# [3] = molecular target: anti-H3K4me3 antibody ab8580
# How it was run: as §1
# [4] = molecular target: anti-H3K9me3 antibody ab8898
# How it was run: as §1
# [5] = peptide modifications: H4K44me2 H4R45cit, binder concentration: 1:2,000 dilution
# [6] = peptide modifications: H4K44me2 H4R45cit, binder concentration: 1:10,000 dilution
# [7] = peptide modifications: H4K44me2 H4R45me2a, binder concentration: 1:2,000 dilution
# [8] = peptide modifications: H4K44me2 H4R45me2a, binder concentration: 1:10,000 dilution
# [9] = peptide modifications: H4K44me3, binder concentration: 1:2,000 dilution
# [10] = peptide modifications: H4K44me3, binder concentration: 1:10,000 dilution
# [11] = peptide modifications: H4K44me2, binder concentration: 1:2,000 dilution
# [12] = peptide modifications: H4K44me2, binder concentration: 1:10,000 dilution
# [13] = peptide modifications: H4K44me2 H4R45me2s, binder concentration: 1:2,000 dilution
# [14] = peptide modifications: H4K44me2 H4R45me2s, binder concentration: 1:10,000 dilution
# [15] = peptide modifications: H4K44me1 H4R45me2a, binder concentration: 1:2,000 dilution
# [16] = peptide modifications: H4K44me1 H4R45me2a, binder concentration: 1:10,000 dilution
# [17] = peptide modifications: H4K44me2 H4R45me1, binder concentration: 1:2,000 dilution
# [18] = peptide modifications: H4K44me3 H4R45me1, binder concentration: 1:2,000 dilution
# [19] = peptide modifications: H4K44me3 H4R45me1, binder concentration: 1:10,000 dilution
# [20] = peptide modifications: H4K44me3 H4R45cit, binder concentration: 1:2,000 dilution
# [21] = peptide modifications: H4K44me3 H4R45cit, binder concentration: 1:10,000 dilution
# [22] = peptide modifications: H4K44me1 H4R45me2s, binder concentration: 1:2,000 dilution
# [23] = peptide modifications: H4K44me1 H4R45me2s, binder concentration: 1:10,000 dilution
binder,measurement,setting,value
ARRGGVKRISGLI [H4 38-50 A R R G G V Kme2 Rcit I S G L I],peptide microarray binding signal,"[1]; peptide modifications: H4K44me2 H4R45cit, binder concentration: 50 nM",0.00389 ± 6.7e-05
same,peptide microarray binding signal,"[1]; peptide modifications: H4K44me2 H4R45cit, binder concentration: 500 nM",0.00743
same,peptide microarray binding signal,"[2]; peptide modifications: H4K44me2 H4R45cit, binder concentration: 10 nM",0.007102 ± 3.2e-05
same,peptide microarray binding signal,"[2]; peptide modifications: H4K44me2 H4R45cit, binder concentration: 100 nM",0.0109 ± 0.00033
same,peptide microarray binding signal,[3]; [5],0.00136 ± 0.00012
same,peptide microarray binding signal,[3]; [6],0.00177 ± 2.9e-05
same,peptide microarray binding signal,[4]; [5],0.00104 ± 2.9e-05
same,peptide microarray binding signal,[4]; [6],0.0011 ± 2.9e-05
ARRGGVKRISGLI [H4 38-50 A R R G G V Kme2 Rme2a I S G L I],peptide microarray binding signal,"[1]; peptide modifications: H4K44me2 H4R45me2a, binder concentration: 50 nM",0.00665 ± 0.0002
same,peptide microarray binding signal,"[1]; peptide modifications: H4K44me2 H4R45me2a, binder concentration: 500 nM",0.00881 ± 0.00022
same,peptide microarray binding signal,"[2]; peptide modifications: H4K44me2 H4R45me2a, binder concentration: 10 nM",0.00859 ± 0.00016
same,peptide microarray binding signal,"[2]; peptide modifications: H4K44me2 H4R45me2a, binder concentration: 100 nM",0.0109 ± 0.00048
same,peptide microarray binding signal,[3]; [7],0.00187 ± 6e-05
same,peptide microarray binding signal,[3]; [8],0.00371 ± 0.00016
same,peptide microarray binding signal,[4]; [7],0.00208 ± 4.3e-05
same,peptide microarray binding signal,[4]; [8],0.00265 ± 9.3e-05
ARRGGVKRISGLI [H4 38-50 A R R G G V Kme3 R I S G L I],peptide microarray binding signal,"[1]; peptide modifications: H4K44me3, binder concentration: 50 nM",0.00367 ± 6.4e-05
same,peptide microarray binding signal,"[1]; peptide modifications: H4K44me3, binder concentration: 500 nM",0.00671 ± 0.00031
same,peptide microarray binding signal,"[2]; peptide modifications: H4K44me3, binder concentration: 10 nM",0.00859 ± 9.7e-05
same,peptide microarray binding signal,"[2]; peptide modifications: H4K44me3, binder concentration: 100 nM",0.0129 ± 0.00014
same,peptide microarray binding signal,[3]; [9],0.00104 ± 4.6e-05
same,peptide microarray binding signal,[3]; [10],0.0016 ± 2.7e-05
same,peptide microarray binding signal,[4]; [9],0.0011 ± 0.0001
same,peptide microarray binding signal,[4]; [10],0.00161 ± 5.6e-05
ARRGGVKRISGLI [H4 38-50 A R R G G V Kme2 R I S G L I],peptide microarray binding signal,"[1]; peptide modifications: H4K44me2, binder concentration: 50 nM",0.0141 ± 0.0019
same,peptide microarray binding signal,"[1]; peptide modifications: H4K44me2, binder concentration: 500 nM",0.0244 ± 0.00095
same,peptide microarray binding signal,"[2]; peptide modifications: H4K44me2, binder concentration: 10 nM",0.0118 ± 0.00032
same,peptide microarray binding signal,"[2]; peptide modifications: H4K44me2, binder concentration: 100 nM",0.0304 ± 0.0032
same,peptide microarray binding signal,[3]; [11],0.00204 ± 0.00018
same,peptide microarray binding signal,[3]; [12],0.00359 ± 0.00012
same,peptide microarray binding signal,[4]; [11],0.00169 ± 3e-05
same,peptide microarray binding signal,[4]; [12],0.00231 ± 5.5e-05
ARRGGVKRISGLI [H4 38-50 A R R G G V Kme2 Rme2s I S G L I],peptide microarray binding signal,"[1]; peptide modifications: H4K44me2 H4R45me2s, binder concentration: 50 nM",0.00586 ± 0.00025
same,peptide microarray binding signal,"[1]; peptide modifications: H4K44me2 H4R45me2s, binder concentration: 500 nM",0.0125 ± 0.00027
same,peptide microarray binding signal,"[2]; peptide modifications: H4K44me2 H4R45me2s, binder concentration: 10 nM",0.0175 ± 0.00042
same,peptide microarray binding signal,"[2]; peptide modifications: H4K44me2 H4R45me2s, binder concentration: 100 nM",0.0397 ± 0.019
same,peptide microarray binding signal,[3]; [13],0.00361 ± 0.00025
same,peptide microarray binding signal,[3]; [14],0.00611 ± 0.00033
same,peptide microarray binding signal,[4]; [13],0.0037 ± 0.00027
same,peptide microarray binding signal,[4]; [14],0.00484 ± 0.00089
ARRGGVKRISGLI [H4 38-50 A R R G G V Kme Rme2a I S G L I],peptide microarray binding signal,"[1]; peptide modifications: H4K44me1 H4R45me2a, binder concentration: 50 nM",0.0254 ± 0.0015
same,peptide microarray binding signal,"[1]; peptide modifications: H4K44me1 H4R45me2a, binder concentration: 500 nM",0.016 ± 0.00078
same,peptide microarray binding signal,"[2]; peptide modifications: H4K44me1 H4R45me2a, binder concentration: 10 nM",0.0305 ± 0.00031
same,peptide microarray binding signal,"[2]; peptide modifications: H4K44me1 H4R45me2a, binder concentration: 100 nM",0.0275 ± 0.00071
same,peptide microarray binding signal,[3]; [15],0.00417 ± 0.00012
same,peptide microarray binding signal,[3]; [16],0.00987 ± 0.00037
same,peptide microarray binding signal,[4]; [15],0.00331 ± 7.1e-05
same,peptide microarray binding signal,[4]; [16],0.00974 ± 0.0007
ARRGGVKRISGLI [H4 38-50 A R R G G V Kme2 Rme I S G L I],peptide microarray binding signal,"[1]; peptide modifications: H4K44me2 H4R45me1, binder concentration: 500 nM",0.00233 ± 8.5e-05
same,peptide microarray binding signal,"[2]; peptide modifications: H4K44me2 H4R45me1, binder concentration: 100 nM",0.00361 ± 0.00019
same,peptide microarray binding signal,[3]; [17],0.000491 ± 1.3e-05
same,peptide microarray binding signal,[4]; [17],0.000347 ± 9.2e-06
ARRGGVKRISGLI [H4 38-50 A R R G G V Kme3 Rme I S G L I],peptide microarray binding signal,"[1]; peptide modifications: H4K44me3 H4R45me1, binder concentration: 50 nM",0.002821 ± 2.4e-05
same,peptide microarray binding signal,"[1]; peptide modifications: H4K44me3 H4R45me1, binder concentration: 500 nM",0.00524 ± 8.9e-05
same,peptide microarray binding signal,"[2]; peptide modifications: H4K44me3 H4R45me1, binder concentration: 10 nM",0.0104 ± 0.0012
same,peptide microarray binding signal,"[2]; peptide modifications: H4K44me3 H4R45me1, binder concentration: 100 nM",0.0257 ± 0.006
same,peptide microarray binding signal,[3]; [18],0.00143 ± 5.5e-05
same,peptide microarray binding signal,[3]; [19],0.001655 ± 1.6e-05
same,peptide microarray binding signal,[4]; [18],0.000951
same,peptide microarray binding signal,[4]; [19],0.000865 ± 9e-06
ARRGGVKRISGLI [H4 38-50 A R R G G V Kme3 Rcit I S G L I],peptide microarray binding signal,"[1]; peptide modifications: H4K44me3 H4R45cit, binder concentration: 50 nM",0.0125 ± 0.00042
same,peptide microarray binding signal,"[1]; peptide modifications: H4K44me3 H4R45cit, binder concentration: 500 nM",0.0116 ± 0.0018
same,peptide microarray binding signal,"[2]; peptide modifications: H4K44me3 H4R45cit, binder concentration: 10 nM",0.00836 ± 0.00091
same,peptide microarray binding signal,"[2]; peptide modifications: H4K44me3 H4R45cit, binder concentration: 100 nM",0.00588 ± 0.0012
same,peptide microarray binding signal,[3]; [20],0.00387 ± 0.00082
same,peptide microarray binding signal,[3]; [21],0.00502 ± 0.00084
same,peptide microarray binding signal,[4]; [20],0.00444 ± 0.00077
same,peptide microarray binding signal,[4]; [21],0.00467 ± 0.00024
ARRGGVKRISGLI [H4 38-50 A R R G G V Kme Rme2s I S G L I],peptide microarray binding signal,"[1]; peptide modifications: H4K44me1 H4R45me2s, binder concentration: 50 nM",0.006019 ± 2.1e-05
same,peptide microarray binding signal,"[1]; peptide modifications: H4K44me1 H4R45me2s, binder concentration: 500 nM",0.00619 ± 0.00016
same,peptide microarray binding signal,"[2]; peptide modifications: H4K44me1 H4R45me2s, binder concentration: 10 nM",0.0119 ± 0.00057
same,peptide microarray binding signal,"[2]; peptide modifications: H4K44me1 H4R45me2s, binder concentration: 100 nM",0.0102 ± 0.0013
same,peptide microarray binding signal,[3]; [22],0.00185 ± 0.00022
same,peptide microarray binding signal,[3]; [23],0.00451 ± 0.00035
same,peptide microarray binding signal,[4]; [22],0.00219 ± 0.00017
same,peptide microarray binding signal,[4]; [23],0.0034 ± 0.00013
